From PubChem BioAssay
Rows were chosen to be rich in hits. Some 19% of all compounds tested hit in one or more screens of this group.
HT1080-NT tox: kills 2HG-producing HT-1080-NT fibrosarcoma cells. HT-1080-NT fibrosarcoma viability, CellTiter-Glo ATP luminescence, 48 h. Potency, µM (highest dose often 46.1 µM), inactives show at the top dose activity, negative = less viability, actives largely listed as cytotoxic. 1.6% of 360,000 active;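 also: NT is the 2HG producing partner of a matched IDH1 knockdown line; potency is read from the fitted curve at half-maximal effect; 0% = DMSO-treated cells and -100% = media-only wells without cells; nearly all actives have a fitted effect of over 55% in size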
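Luminescent CellTiter-Glo readout after 48 hours of compound exposure at 37 degrees C defined viability of HT-1080-NT cells. Activity was normalized to DMSO wells and cell-free media wells; concentration-response curves were fitted and assigned curve classes.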
DT40 TDP1 no CPT: qHTS for Inhibitors of human tyrosyl-DNA phosphodiesterase 1 (TDP1): qHTS in cells in absence of CPT; DT40 Tdp1-/- hTDP1 cells, no CPT, ATP luminescence, 48 h; Potency, µM (titrated, usually from 46.2 µM), inactives show at the highest dose activity change, negative = growth inhibition, usual class: inhibitors; 15% of 420,000 active; AID 686978, 2013; also: potency is read from the fitted curve at half-maximal effect; nearly all actives have a fitted effect of over 55% in size
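DT40 Tdp1-/-;hTDP1 cells, no CPT (DMSO vehicle only), 400 cells/well; compounds pin-transferred; ≥48 hr, 37 °C; CellTiter-Glo 30 min RT dark, luminescence read.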
ELG1 repair inh: inhibitors of ELG1-dependent DNA repair in HEK293T cells; Potency, µM (doses to about 46.1 µM), for inactives: at the highest dose activity change, negative = inhibition, hits mostly inhibitors; AID 504467; 2.3% of 330,000 active; HEK293T ELG1-luciferase reporter, luminescence, 16 h; DNA damage induced by 5-fluorouridine; also: potency is read from the fitted curve at half-maximal effect; nearly all actives have a fitted effect of over 55% in size
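Cells (2,000 per well) received 5-fluorouridine plus test compound or DMSO and were incubated 16 hr at 37 °C, 5% CO2. Luciferase activity was read by luminescence 30 min after ONE-Glo addition; signal suppression marked inhibition of damage-induced ELG1 function.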
HT1080 IDH1KD tx: HT-1080 IDH1 knockdown cell toxicity (counter line) | HT-1080 IDH1 knockdown viability, ATP luminescence, 48 h | 2% of 360,000 active | AID 686971 | Potency, µM (series often up to 46.1 µM), for the others: at the highest dose activity, negative = toxicity, actives largely listed as cytotoxic;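 also: potency is read from the fitted curve at half-maximal effect; 0% = DMSO wells and -100% = cell-free medium wells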
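HT-1080-IDH1KD cells (IDH1 knocked down), 750/well in RPMI with 5% FBS, treated with compound 48 h at 37 degrees C. Viability by CellTiter-Glo luminescence, normalised to DMSO and no-cell wells; concentration-response curves classed.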
TDP1 cell CPT: growth inhibition of DT40 Tdp1-/-;hTDP1 cells with camptothecin (screen for TDP1 inhibitors); 12% of 420,000 active; Potency, µM (highest dose often 46.2 µM), for the others: at the top dose activity change, negative = growth inhibition, hits mostly inhibitors; chicken DT40 Tdp1-/-;hTDP1 cells + 20 nM CPT, ATP luminescence, 48 h; AID 686979; also: potency is read from the fitted curve at half-maximal effect; nearly all actives have a fitted effect of over 55% in size
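Cell growth measured by CellTiter-Glo luminescence after a minimum 48 h, 37 C compound exposure with 20 nM CPT in Tdp1-knockout DT40 cells stably expressing hTDP1, seeded 400/well; qHTS titration format.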
IL-1B inflam inh: inhibitors of inflammasome signaling (IL-1 beta secretion); THP-1 LPS/ATP IL-1B secretion, AlphaLISA, 16 h; hits give low values; AID 743279; 4.7% of 360,000 active; activity change, % at 57.5 µM; in the data active = activity change below about -50%; inconclusive = mostly about -30% to -49%
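THP-1 cells pretreated 1 hr with compounds (up to 57.5 uM final), then stimulated with LPS (250 ng/mL final) plus ATP (1.25 mM final); secreted IL-1B measured by AlphaLISA after 16 hr, decreased signal indicating inhibition.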
* hit, by the source's call; i = inactive; ? = inconclusive; nt = no result given; [ ] = another dose, or the depositor's remark. Unless noted, calls follow the shape of the dose curve; as a rule, active = well fitted curve in the direction sought with a large enough effect; inconclusive = small, poorly fitted or top-dose-only effect, or another doubt; inactive = no such curve, though single readings can be large; an effect the other way counts as inactive or inconclusive. Unless noted, % is scaled to controls: 0 for no effect and ±100 for the full control effect.

SMILES	HT1080-NT tox	DT40 TDP1 no CPT	ELG1 repair inh	HT1080 IDH1KD tx	TDP1 cell CPT	IL-1B inflam inh
COc1ccc(NP(=O)(Oc2ccccc2OC)Oc2ccccc2OC)cc1	1%	16µM*	21µM*	-14%	?	0
CC(=O)NC1=C(N2CC2C)C(=O)C(NC(C)=O)=C(N2CC2C)C1=O (configuration not stated)	-1%	4.6µM*	nt	-14%	1.8µM*	2
O=C(NCCc1ccc(F)cc1)C(=O)NCC(c1cccs1)S(=O)(=O)c1ccc(Cl)cc1 (configuration not stated)	nt	12µM*	nt	nt	15µM*	nt
CCCNC(=O)N1[C@H]2CC[C@@H]1C(C(=O)OC)=C(c1cccc(OC)c1OC)C2	14%	-8%	nt	1%	-21%	26
CN1CC(C#N)C2(O)c3ccccc3CCC2C1 (configuration not stated)	11%	5%	-13%	-1%	4%	-6
CCCN(CC1CC1)CC(O)c1ccccc1 (configuration not stated)	2%	18µM*	15%	3%	16µM*	-2
CCN(CC)CCO[C@H]1CC[C@@]2(C)C(=CC[C@@H]3[C@H]2CC[C@]2(C)C(=O)CC[C@H]32)C1	nt	2.4µM*	nt	nt	2.4µM*	nt
C=CCSc1nnc(NC(=O)c2ccc(Cl)nc2)s1	9%	-9%	?	1%	-8%	15
O=[N+]([O-])c1ccc(N2CCOCC2)c2ccncc12	-13%	?	?	-10%	-28%	45
Clc1cccc(Cl)c1Cn1nnc(N2CCCC2)n1	15%	-18%	?	7%	19%	36
COc1cc(CN2CCN(c3cc(C)ccc3C)CC2)ccc1O	-17%	7.3µM*	10%	-1%	7.3µM*	21
Cc1ccc(-n2c(O)c(/C=N/Nc3ccccc3)c(=O)[nH]c2=O)cc1C	?	-18%	-5%	6.5µM*	24%	-2
CC(=O)OC1CC[C@@]2(C)C(=CC(=O)C3C4CCC(OC(C)=O)[C@@]4(C)CCC32)C1 (some centres not stated)	17%	?	nt	10%	-13%	6
CCCOC(=O)c1c(C)oc2c1cc(NS(=O)(=O)c1ccc(OCC)cc1)c1ccccc12	nt	1µM*	nt	nt	1.5µM*	nt
CCN(CC)c1ccc(CNCCc2ccccc2F)cc1	16µM*	16µM*	?	18µM*	?	-92*
CCC1CN1P(=S)(N1CC1CC)N1CC1CC (configuration not stated)	-1%	?	nt	-1%	?	7
COc1cccc(-c2nc3c(C#N)c[nH]n3c2NC2CCCCC2)c1OC	nt	21µM*	nt	nt	?	nt
CCC(=O)c1c(O)n(C2CCCCCC2)c(=O)[nH]c1=O	-16%	16µM*	12%	?	6.5µM*	1
COc1cc2[nH]c(=O)n(-c3ccc(C)cc3)c(=O)c2cc1OC	14%	-1%	1%	22%	-14%	-5
CCC(=Nc1ccc(OC)cc1OC)c1c(O)n(C2CCCCC2)c(=O)[nH]c1=O	-13%	?	18µM*	-22%	?	-2
CCCc1c(C)nc(-c2ccc(C)cc2)nc1OC(=O)N(C)C	11%	-24%	?	6%	15%	-11
Fc1ccccc1CN1Cc2ccccc2-n2nncc2C1	5%	23µM*	nt	-1%	?	33
COC(=O)c1ccc2ccn(CC(=O)NC(C)C)c2c1	3%	-12%	?	-2%	-1%	-15
